CYP2C9 activ – increases human cytochrome P450 2C9 activity | activation factor at 5 µM | 96,000 compounds, 1.4% hits | P11712 | recombinant CYP2C9, luciferin-H conversion, luminescence; hits give high values; factor 1 = untreated enzyme, 0 = blocked;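 active = activation factor of 2 or more for CYP2C9 at a 5 µM dose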
sEH act – activators of human soluble epoxide hydrolase. P34913. purified human sEH enzymatic activity, activator screen. activation, % at 2 µM. 91,000 compounds, 0.04% hits. AID 717; in the data active = activation above about 37%
CYP2C19 activ – cytochrome P450 2C19 (human) activation; recombinant CYP2C19, luciferin-H EGE luminescence; hits give high values; 0 = fully inhibited enzyme, 1 = untreated enzyme; activation factor at 5 µM; 96,000 tested, under 10 active; AID 1025;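 active = activation factor of at least 2 at 5 µM in the primary screen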
Target sequence (P33261 whole entry, looked up): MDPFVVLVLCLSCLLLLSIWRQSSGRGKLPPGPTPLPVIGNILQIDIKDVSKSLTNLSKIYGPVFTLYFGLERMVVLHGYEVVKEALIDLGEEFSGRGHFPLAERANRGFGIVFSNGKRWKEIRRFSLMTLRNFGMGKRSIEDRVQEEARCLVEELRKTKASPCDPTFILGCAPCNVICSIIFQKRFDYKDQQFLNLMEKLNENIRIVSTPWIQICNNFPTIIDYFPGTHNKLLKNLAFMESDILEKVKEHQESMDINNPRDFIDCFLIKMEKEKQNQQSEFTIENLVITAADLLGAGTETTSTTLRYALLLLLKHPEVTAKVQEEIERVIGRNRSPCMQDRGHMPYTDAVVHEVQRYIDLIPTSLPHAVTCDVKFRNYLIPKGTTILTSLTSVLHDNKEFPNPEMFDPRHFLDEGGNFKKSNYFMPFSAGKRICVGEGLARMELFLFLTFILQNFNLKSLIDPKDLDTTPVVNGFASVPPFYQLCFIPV
CYP2C19 inhib – human CYP2C19 inhibition | P33261 | CYP2C19 Supersomes, luciferin-H EGE luminescence, 30 min | inhibition, % at 5 µM | 96,000 compounds, 21% hits;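 active = CYP2C19 inhibition above a set limit at 5 µM in the primary screen, cut at about 50% in these data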
CYP2C9 inh – inhibitors of human CYP2C9; P11712; CYP2C9 Supersomes, luciferin-H conversion, luminescence; inhibition, % at 5 µM; 96,000 compounds, 20% hits; AID 777;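 active = blocking of liver enzyme CYP2C9 beyond about 50% at 5 µM, limit read from the data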
sEH inh – soluble epoxide hydrolase (human) inhibition; 91,000 compounds, 0.34% hits; AID 707; P34913; recombinant human sEH enzymatic activity assay; inhibition, % at 2 µM; in the data active = inhibition above about 80%
A number is an active result; . = inactive; / = not tested or not shown. Only some compounds are listed: those with a hit (about 27% of all), similar ones and a draw of the others.

SMILES	CYP2C9 activ	sEH act	CYP2C19 activ	CYP2C19 inhib	CYP2C9 inh	sEH inh
CCOc1ccccc1NC(=O)N1CCCC1C(=O)Nc1ccc(-n2cnnn2)c(C)c1 (configuration not stated)	.	/	.	69.9	78.8	/
Cc1cc(C)c2c(N)c(S(=O)(=O)c3ccccc3)sc2n1	3	.	.	56	.	.
COc1ccc(/C=N/NC(=O)CSc2nnc(CCCc3ccc(OC)c(C)c3)o2)cc1	.	.	.	78	84	.
Cc1cc(C)cc(OCC(=O)Nc2cccc(C(=O)O)c2)c1	.	.	.	.	.	.
Cc1cccc(C(=O)CC(=O)c2cc(Cl)ccc2O)c1	.	.	.	.	79	.
Cc1ccc(CS(=O)(=O)c2ccccc2-c2nnc(-c3ccc(Cl)cc3)o2)cc1	.	.	.	.	91	.
COc1ccccc1-c1nc(C#N)c(N2CCN(Cc3ccccc3)CC2)o1	.	.	.	.	.	.
O=C(NCCCN1CCCC1=O)c1ccc(OCc2ccccc2)cc1	.	.	.	.	.	.
O=C(CSc1nc2ccccc2o1)NCC(=O)c1ccccc1	.	/	.	61.0	.	/
COC(=O)C1CC(O)CN1C(=O)c1ccco1 (configuration not stated)	.	.	.	.	.	.
COc1ccc(C(C)(C)C)cc1NC(=O)COC(=O)c1cnc(C)cn1	.	.	.	.	.	.
COc1ccc(C2CC3CC(c4ccccc4)N2O3)cc1 (configuration not stated)	.	.	.	90.6	.	.
CC(C)C(C(=O)OCC(=O)c1ccc2c(c1)NC(=O)CO2)N1C(=O)c2ccccc2C1=O (configuration not stated)	.	/	.	.	.	/
COCCCNC(=O)CCn1c(=O)c2ccccc2n(CC(=O)Nc2c(C)cccc2C)c1=O	.	/	.	.	.	/
COc1ccc(OC)c(S(=O)(=O)N2CCC(C(=O)NCCc3ccccc3)CC2)c1	3.2	.	.	.	.	.
Cc1ccc(-c2ccc(CCC(=O)O)n2CC2CCCO2)cc1 (configuration not stated)	.	.	.	.	.	.
COC(=O)c1cnc(SC)nc1C	.	.	.	.	.	.
COc1cc(CC(=O)OCC(=O)Nc2ccc(S(=O)(=O)N3CCCC3)cc2)cc(OC)c1OC	.	.	.	.	61	.
CCOC(=O)c1sc(=S)n(CC)c1N	.	/	.	84	72	/
CCc1ccc(NSc2ccccc2[N+](=O)[O-])cc1	.	.	.	65	.	.
O/N=C/c1ccccc1OCc1ccccc1Cl	.	.	.	.	.	.
COc1ccnc(N2CCN(c3ccccc3)CC2)c1C#N	.	.	.	100.3	79.8	.
CCOc1ccc(N2C(=O)CC(N)C2=O)cc1 (configuration not stated)	/	.	/	/	/	.
C=C(C)CSc1nc2ncc(Cl)cc2[nH]1	.	.	.	.	.	.
CC1(c2ccccc2)NC(=O)N(CC(=O)NC(=O)NC2CCCC2)C1=O (configuration not stated)	.	.	.	53	.	.
SMILES	CYP2C9 activ	sEH act	CYP2C19 activ	CYP2C19 inhib	CYP2C9 inh	sEH inh
Cc1ccc(C(=O)OCc2ccc3c(c2)OCO3)cc1S(=O)(=O)N1CCCCC1	.	.	.	79	95	.
CCC(C)N(C(=O)COC(=O)c1cn(CC)c2nc(C)ccc2c1=O)C1CCS(=O)(=O)C1 (configuration not stated)	.	/	.	.	.	/
COc1cc(CNCc2cccs2)ccc1OCc1cccs1	.	.	.	50.0	.	.
CSc1ccc(Cn2nnc(C(=O)NCc3ccccc3)c2N)cc1	.	.	.	.	.	.
COc1ccccc1C(c1nnnn1Cc1ccco1)N1CCN(c2cccc(C)c2C)CC1 (configuration not stated)	/	.	/	/	/	.
CC1CCN(CCNC(=O)C2CCCN(S(=O)(=O)c3cccc4nonc34)C2)CC1 (configuration not stated)	.	.	.	.	.	.
Cc1noc(N)c1C(=O)Nc1ccc(C(C)(C)C)cc1	.	.	.	.	.	.
COc1cccc2c1OC1(C)CC2NC(=O)N1Cc1ccccc1 (configuration not stated)	.	.	.	.	.	.
CC(C)(C)C(=O)Nc1ccccc1C(=O)Nc1cc(Cl)ccc1Cl	.	.	.	.	61	.
O=C(c1cc(-c2ccccc2)nc2ccccc12)N1CCN(c2ccccn2)CC1	.	.	.	.	52	.
COc1ccccc1CNC(=O)c1cnn2c(C(F)F)cc(C)nc12	2.2	.	.	61.1	.	.
CCc1nc(N)c(C#N)c(-c2ccc(OC)c(OC)c2)c1C	.	.	.	.	.	.
COc1cc(CNc2nc(C)c([N+](=O)[O-])c(C)c2C#N)cc(OC)c1	.	.	.	.	.	.

Assay outcomes as filed in PubChem BioAssay.
